{"source": "PubChem BioAssay AID504466", "about": "(National Center for Advancing Translational Sciences (NCATS), 2011)", "note": "Among all 330,000 compounds or so, about 4,200 (1.3%) were called active. About 6% were inconclusive and are not listed. Calls come from the whole dose curve; as a rule, active = well fitted activation curve with a large enough effect; inconclusive = small, poorly fitted or top-dose-only effect; inactive = no such curve, though single readings can be large or run the other way. This excerpt belongs to a sample that is enriched for actives. Potency is the fitted concentration of half-maximal effect."}
{"experiment": "qHTS screen for small molecules that induce genotoxicity in human embryonic kidney (HEK293T) cells expressing luciferase-tagged ELG1; note: nearly all actives have a fitted effect of over 60% in size; for activity change, positive = activation: % of control where 0% means no effect", "details": "HEK293T ELG1-luciferase reporter, luminescence, 16 h; series mostly up to 46 µM; activity change, positive = activation: at the top concentration", "description": "NIH Molecular Libraries Probe Production Network [MLPCN] NIH Chemical Genomics Center [NCGC] MLPCN Grant: 1 R03 MH092164-01 Assay Provider: Kyungjae Myung, NHGRI, NIH Keywords: MLPCN, qHTS, NCGC, genotoxicity, cancer Assay Overview: Cancer cells divide rapidly compared to normal cells in the body. During cell division, cancer cells need to duplicate their genome by DNA replication. The failure of genome duplication leads to cancer cells' death. Therefore, inhibitors of DNA replication could specifically kill cancer cells. Based on this concept, many chemotherapeutic agents were developed and have been used to treat cancer patients. However, there are a limited number of agents available in the clinical setting, and some of those that do exist have low efficacy and severe side effects. Therefore, if we can find the compounds that effectively block DNA replication either by directly damaging DNA or by inhibiting other cellular mechanisms, the options for cancer treatment will be broadened. With this in mind, we developed a quantitative high-throughput ELG1-luciferase reporter gene assay. Since the level of human ELG1 protein is enhanced in response to genetic stresses, increases in luciferase activity can be used to identify compounds that cause genetic stress.\nAssay Protocol Summary: For genotoxicity screening, 2,000 cells in 5 uL/well were dispensed into white, solid-bottom 1536-well plates using a solenoid-based dispenser. Following transfer of 23 nL compound or DMSO vehicle by a pin tool, the plates were incubated 16 hr at 37 °C and 5% CO2. 5 ul ONE-Glo (Promega) was then added to each plate and following a 30 min incubation at room temperature, luciferase activity was quantified on a ViewLux CCD-based plate reader."}
{"smiles": "Cn1nnnc1SCC(=O)Nc1sccc1C(N)=O", "activity change, positive = activation": "4.53% (inactive)"}
{"smiles": "O=C(NCCCNC(=O)c1ccccc1Cl)c1cnccn1", "activity change, positive = activation": "1.2% (inactive)"}
{"smiles": "O=S(=O)(NCC1CN(S(=O)(=O)c2ccc3c(c2)OCCO3)C1)c1c(F)cccc1F", "activity change, positive = activation": "-2.32% (inactive)"}
{"smiles": "CCN(CC)S(=O)(=O)c1ccc(C)c(NC(=O)COc2ccc(Br)cc2Cl)c1", "activity change, positive = activation": "8.73% (inactive)"}
{"smiles": "CSc1ncccc1C(=O)Nc1ccc2c(c1)OCO2", "activity change, positive = activation": "5.57% (inactive)"}
{"smiles": "Cc1cccc(Nc2nc(-c3ccccc3)cs2)n1", "Potency": "2.91 µM (active)"}
{"smiles": "O=C1CCC/C=C/C[C@@H](CC(=O)N(CCO)Cc2ccccc2)C(=O)NC[C@H](c2ccccc2)O1", "activity change, positive = activation": "3.07% (inactive)"}
{"smiles": "COc1cccc(-c2ccc3c(c2)S(=O)(=O)c2cccc(C(=O)O)c2C3=O)c1OC", "activity change, positive = activation": "2.09% (inactive)"}
{"smiles": "Cc1ccc(OCCCC(=O)Nc2ccc3c(c2)OCCO3)cc1", "activity change, positive = activation": "3.35% (inactive)"}
{"smiles": "COc1cc(C(=O)OCc2ccc([N+](=O)[O-])cc2)cc(OC)c1OC", "activity change, positive = activation": "5.71% (inactive)"}
{"smiles": "Cc1ccc(C)c(NC(=O)CN(C)C(=O)COc2ccc3ccccc3c2)c1", "activity change, positive = activation": "-2.21% (inactive)"}
{"smiles": "CN(C)C(=O)CCc1ccc2c3c([nH]c2c1)[C@]1(C)[C@@H](C(=O)N2CCOCC2)C[C@H](CC(=O)NCCc2ccccn2)C(=O)N1CC3", "activity change, positive = activation": "9.82% (inactive)"}
{"smiles": "Cc1ccc(S(=O)(=O)N2[C@@H](c3ccc(Br)cc3)C(C(=O)O)=C[C@H]2CC2CCCC2)cc1", "activity change, positive = activation": "0.375% (inactive)"}
{"smiles": "O=C(Nc1ccccc1N1CCN(C(=O)c2ccccc2)CC1)c1ccc2c(c1)OCO2", "activity change, positive = activation": "-0.629% (inactive)"}
{"smiles": "COc1cccc(/C=C2\\C=C(c3ccc(C)cc3)OC2=O)c1OC(C)=O", "activity change, positive = activation": "5.23% (inactive)"}
{"smiles": "COc1cc(NC(=O)c2[nH]cnc2C(N)=O)cc(C(=O)Nc2cccc(C(F)(F)F)c2)c1", "activity change, positive = activation": "-5.7% (inactive)"}
{"smiles": "O=C(CSc1nnc(-c2ccncc2)o1)Nc1cccc(Cl)c1", "activity change, positive = activation": "14.8% (inactive)"}
{"smiles": "C=CC[C@@H](CC(=O)N[C@H](CO)Cc1ccccc1)C(=O)N[C@H](C)COC(=O)[C@@H](CC=C)Cc1ccc(F)cc1", "activity change, positive = activation": "-3.07% (inactive)"}
{"smiles": "O=C(CSc1ncnc2sccc12)NC1CCS(=O)(=O)C1", "note": "(stereo unspecified)", "activity change, positive = activation": "1.63% (inactive)"}
{"smiles": "O=C(Cc1ccccc1)NNC(=O)C1CCN(c2ncccn2)CC1", "activity change, positive = activation": "-6.15% (inactive)"}
{"smiles": "O=C(Nc1cccc([N+](=O)[O-])c1)c1ccc2c(c1)OCO2", "activity change, positive = activation": "11.2% (inactive)"}
{"smiles": "NC(=O)c1c(NC(=O)c2ccccc2)sc2c1CCCC2", "Potency": "8.2 µM (active)"}
{"smiles": "COc1cc(C(=O)OCc2cc(=O)n3ccsc3n2)ccc1OC(C)C", "activity change, positive = activation": "7.03% (inactive)"}
{"smiles": "CC(=O)Nc1ccc(S(=O)(=O)NCC(=O)OCC(=O)c2ccc[nH]2)cc1", "activity change, positive = activation": "0.0742% (inactive)"}
{"smiles": "Clc1ccccc1SCc1nc2ccccc2[nH]1", "activity change, positive = activation": "15% (inactive)"}
{"smiles": "CCCCCOC(=O)NCCOC(=O)Nc1ccc(C(=O)OCC)cc1", "activity change, positive = activation": "-10.5% (inactive)"}
{"smiles": "COc1ccc2nc(SCc3ccccc3)nc(C)c2c1", "Potency": "3.66 µM (active)"}
{"smiles": "Cc1c(NC(=O)CN(C)CC(=O)Nc2ccc(F)c(F)c2F)c(=O)n(-c2ccccc2)n1C", "activity change, positive = activation": "0.0923% (inactive)"}
{"smiles": "CCC(=O)c1ccc(OCC(=O)OCC(=O)N2CCc3ccccc3C2)cc1", "activity change, positive = activation": "4.03% (inactive)"}
{"smiles": "Cc1nn(-c2ccccc2)nc1C(=O)OCC(=O)N1CCCCC1C", "note": "(stereo unspecified)", "activity change, positive = activation": "0.888% (inactive)"}
{"smiles": "CC(C)(C)C(=O)Nc1ccc(-c2cn3cccnc3n2)cc1", "Potency": "18.3 µM (active)"}
{"smiles": "COc1cc2ccccc2cc1C(=O)Nc1ccncc1", "Potency": "16.4 µM (active)"}
{"smiles": "COc1cc(OC)cc(C(=O)Nc2ccc(-c3nc4ccccc4o3)c(O)c2)c1", "activity change, positive = activation": "-4.77% (inactive)"}
{"smiles": "COc1ccc(S(=O)(=O)N(C)C[C@@H]2Oc3ccc(NS(=O)(=O)c4cn(C)cn4)cc3C(=O)N([C@@H](C)CO)C[C@@H]2C)cc1", "activity change, positive = activation": "-0.23% (inactive)"}
{"smiles": "O=C(CSc1ccc(-c2ccc(-n3cccn3)cc2)nn1)Nc1ccc([N+](=O)[O-])cc1", "Potency": "18.3 µM (active)"}
{"smiles": "O=C(CN1C(=O)NC2(CCOc3ccccc32)C1=O)Nc1cccc([N+](=O)[O-])c1", "note": "(stereo unspecified)", "activity change, positive = activation": "-4.8% (inactive)"}
{"smiles": "CC(C)C(=O)NCc1cc(-c2ccc(Cl)cc2)no1", "activity change, positive = activation": "7.48% (inactive)"}
{"smiles": "CC(NC(=O)COC(=O)Cn1cc(C(F)(F)F)ccc1=O)c1ccccc1", "note": "(stereo unspecified)", "activity change, positive = activation": "-0.165% (inactive)"}
{"smiles": "C[C@@H]1CN([C@@H](C)CO)C(=O)c2cccc(NS(=O)(=O)c3ccc(F)cc3)c2O[C@H]1CN(C)C(=O)NC1CCCCC1", "activity change, positive = activation": "1.39% (inactive)"}
{"smiles": "COc1ccccc1Oc1ccc(N/C=C2/CCCC2=O)cc1", "activity change, positive = activation": "6.77% (inactive)"}
{"smiles": "Cc1ccc(C(=O)CSc2ccccc2C(=O)O)cc1", "activity change, positive = activation": "12.5% [at 9.26 µM] (inactive)"}
{"smiles": "COc1cccc(CC(=O)OCC(=O)NCc2ccc3c(c2)OCO3)c1", "activity change, positive = activation": "0.92% (inactive)"}
{"smiles": "COc1ccc(N(Cc2ccccc2)S(=O)(=O)c2cccc(C(=O)O)c2)cc1", "activity change, positive = activation": "0.954% (inactive)"}
{"smiles": "Cc1ccc(-c2nc(-c3ccncc3)no2)c(C)c1", "Potency": "20.6 µM (active)"}
{"smiles": "Cc1cccc(NC(=O)Nc2ccc(OCc3ccccc3)cc2)n1", "activity change, positive = activation": "4.5% (inactive)"}
{"smiles": "Cn1ccnc1SCC(=O)Nc1ccc2c(c1)OCCO2", "Potency": "9.2 µM (active)"}
{"smiles": "CCN1C(=O)c2cccc3c(S(=O)(=O)Nc4ccccc4O)ccc1c23", "Potency": "23.1 µM (active)"}
{"smiles": "O=C(Nc1cccc2ccccc12)c1onc2c1CCCC2", "Potency": "16.4 µM (active)"}
{"smiles": "CCc1c(C)nc2cc(C)[nH]n2c1=O", "activity change, positive = activation": "-2.38% (inactive)"}
{"smiles": "O=C(Nc1cc(C(F)(F)F)ccc1Cl)c1cc2nc3c(c(C(F)(F)F)n2n1)CCCC3", "Potency": "8.2 µM (active)"}
{"smiles": "COc1ccccc1CSc1ncc(-c2ccc([N+](=O)[O-])cc2)[nH]1", "activity change, positive = activation": "-0.532% (inactive)"}
{"smiles": "Cn1nnnc1SCC(=O)Nc1nc2ccccc2s1", "activity change, positive = activation": "14.9% (inactive)"}
{"smiles": "COc1cc(/C=N\\Nc2ccc([N+](=O)[O-])cn2)ccc1OCC(=O)O", "activity change, positive = activation": "-0.169% (inactive)"}
{"smiles": "Cc1ccc(-n2c(SCC(=O)N3CCC(C(=O)O)CC3)nc3ccccc3c2=O)cc1C", "Potency": "14.6 µM (active)"}
{"smiles": "COC(=O)CSc1nnc(-c2cccnc2)o1", "activity change, positive = activation": "1.66% (inactive)"}
{"smiles": "O=C(NCCS(=O)(=O)NCc1ccc(F)cc1)c1ccccc1", "activity change, positive = activation": "0.375% (inactive)"}
{"smiles": "COc1ccc(NS(=O)(=O)c2ccc(C(=O)Nc3c(C)n(C)n(-c4ccccc4)c3=O)cc2)cc1", "activity change, positive = activation": "1.95% (inactive)"}
{"smiles": "Cc1ccc(C(=O)Nc2ccc3c(c2)OCCO3)cc1S(=O)(=O)N1CCOCC1", "activity change, positive = activation": "10.5% (inactive)"}
{"smiles": "N#CCC(=O)Nc1ccc(C(=O)OCC(=O)Nc2sc3c(c2C#N)CCCC3)cc1", "activity change, positive = activation": "-1.43% (inactive)"}
{"smiles": "Cc1cc(NC(=O)c2ccco2)c(=O)n(Cc2c(F)cccc2Cl)c1", "activity change, positive = activation": "-18.3% (inactive)"}
{"smiles": "CCOC(=O)[C@@H]1[C@H]2COc3ccc(Br)cc3[C@H]2N2C(=O)N(c3ccc(C)cc3)C(=O)[C@@]12C", "activity change, positive = activation": "-1.54% (inactive)"}
